# Assay results from PubChem BioAssay AID2588 (National Center for Advancing Translational Sciences (NCATS), 2010).
# Values joined by “and” are separate entries in the source; they are usually repeats but may differ in a detail not shown here. Equal entries are not always repeated. Results filed as inconclusive are left out. Active and inactive are the calls of the source. The call rests on the fitted dose curve; in most records, active means well fitted inhibition curve with a large enough effect; inconclusive means small, poorly fitted or top-dose-only effect, or effect the other way; inactive means flat fitted curve, though single readings scatter.
# Target: Lysosomal acid glucosylceramidase (Homo sapiens) (UniProt P04062)
# Test: qHTS Assay for Inhibitors and Activators of N370S glucocerebrosidase as a Potential Chaperone Treatment of Gaucher Disease: Activity in Non-Mutant Spleen Homogenate Using a Red Fluorescent Substrate
# Conditions: red fluorogenic substrate GCase activity; series mostly up to 50.2 µM
# From the text: NIH Chemical Genomics Center [NCGC]
# NIH Molecular Libraries Probe Production Centers Network [MLPCN]
# Assay Submitter (PI): Wei Zheng
# Glucocerebrosidase (GC) catalyzes the hydrolysis of beta-glucocerebroside to glucose and ceramide in lysosomes. Mutations in the glucocerebrosidase gene result in Gaucher disease, an autosomal recessive lysosomal storage disorder. Many of the mutations encountered in patients with Gaucher disease are missense alterations that may cause misfolding, decreased stability and/or mistrafficking of this lysosomal protein. […] These inhibitors include iminosugar analogs and three non-iminosugar inhibitors identified from a previous HTS of 62,000 compounds with the wild type recombinant enzyme. However, the enhancement of enzyme activity by the chaperone action of an enzyme inhibitor must be balanced against the direct inhibition of the enzyme. An enzyme activator could also function as a chaperone by binding to the enzyme and helping to correct its misfolding and mistrafficking. While activators for GC have not yet been identified, they may have better therapeutic potential than inhibitors. Therefore the discovery and development of chemical activators may provide a new strategy for the chaperone therapy.
# We have optimized a new assay using N370S mutant GC derived from the spleen of a Gaucher patient. […] In addition, the MLPCN compound library has expanded, which increases the chance of finding new and better probes.
# This confirmation assay tests for compound activity in spleen homogenate containing wildtype enzyme using an alternate resorufin-based substrate.
# NCGC Assay Protocol Summary:
# This is a fluorogenic enzyme assay with resorufin-beta-D-glucopyranoside as the substrate and wildtype glucocerebrosidase from human spleen homogenate as the enzyme preparation. Upon the hydrolysis of this fluorogenic substrate, the resulting product, […] which can be detected by a standard fluorescence plate reader. Data were normalized to the controls for basal activity (without enzyme) and 100% activity (with enzyme). The AC50 values were determined from concentration-response data modeled with the standard Hill equation.
# Assay buffer: 50 mM citric acid (titrated with potassium phosphate to pH 5.0), 100 mM potassium chloride, 10 mM sodium chloride, 1 mM magnesium chloride, 0.01% Tween-20.
# 1536-well assay protocol:
# (1) Add 2 ul/well of spleen homogenate (27 ug final)
# (2) Add 23 nL compounds in DMSO solution. The final titration was 0.5 nM to 58 uM.
# (3) Add 2 ul of substrate (1 mM final)
# (4) Incubate at 37C for 40 min.
# (5) Add 2 ul stop solution (1M NaOH and 1M Glycine mixture, pH 10)
# (6) Detect the assay plate in a ViewLux plate reader (PerkinElmer) with Ex=365 nm and Em=440nm.
# Keywords: Glucocerebrosidase, beta-glucosidase, Gaucher Disease, pharmacological chaperone, chaperone therapy, high throughput screening, glucocerebrosidase inhibitor, MLSMR, MLSCN, NIH Roadmap, qHTS and NCGC
# Sequence of Lysosomal acid glucosylceramidase (Homo sapiens) (P04062 whole entry, looked up): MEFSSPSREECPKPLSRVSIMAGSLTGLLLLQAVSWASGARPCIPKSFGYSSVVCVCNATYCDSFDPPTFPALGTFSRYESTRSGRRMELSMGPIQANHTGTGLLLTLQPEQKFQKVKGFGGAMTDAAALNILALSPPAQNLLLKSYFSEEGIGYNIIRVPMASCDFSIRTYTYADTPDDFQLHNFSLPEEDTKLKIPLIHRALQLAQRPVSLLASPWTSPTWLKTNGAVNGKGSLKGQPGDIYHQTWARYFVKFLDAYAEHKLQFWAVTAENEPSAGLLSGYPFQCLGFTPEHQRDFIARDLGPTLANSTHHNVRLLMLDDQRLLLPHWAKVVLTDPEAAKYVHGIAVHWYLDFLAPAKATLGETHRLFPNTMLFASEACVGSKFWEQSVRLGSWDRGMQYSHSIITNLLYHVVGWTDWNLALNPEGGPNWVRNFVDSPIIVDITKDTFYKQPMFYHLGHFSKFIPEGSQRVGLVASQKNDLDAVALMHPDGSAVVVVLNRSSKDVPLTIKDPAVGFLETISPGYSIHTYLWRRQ
row,SMILES,Potency
1,COc1cc(OC)cc(C(=O)N[C@H](C(=O)OCC(=O)Nc2cccc(F)c2)C(C)C)c1,inactive
2,O=S(=O)(c1ccccc1)N1CCN(c2nc(-c3cccs3)nc3ccccc23)CC1,0.316 µM (active)
3,Cc1cccc(Nc2nc(NCCO)nc(N3CCCC3)n2)c1,inactive
4,O=S(=O)(c1ccc(F)cc1)N1CCN(c2nc(-c3cccs3)nc3ccccc23)CC1,0.794 µM (active)
5,CCC(C)NC(=O)COC(=O)c1ccccc1OCC(=O)Nc1ccc(Br)cc1 (stereo not given),inactive
6,O=S(=O)(c1ccc(Cl)cc1)N1CCN(c2nc(-c3cccs3)nc3ccccc23)CC1,1.58 µM (active) and 355 nM (active)
7,O=S(=O)(c1cccc(Br)c1)N1CCN(c2nc(-c3cccs3)nc3ccccc23)CC1,1.41 µM (active)
8,O=C(CSc1nccc(-c2cccs2)n1)Nc1cccc(Cl)c1,inactive
9,CC(C)(C)c1ccc(S(=O)(=O)N2CCN(c3nc(-c4cccs4)nc4ccccc34)CC2)cc1,1.12 µM (active)
10,Nc1nc(-c2ccccc2)c(N=Nc2ccc(Cl)cc2)s1,inactive
11,CC(=O)c1ccc(S(=O)(=O)N2CCN(c3nc(-c4cccs4)nc4ccccc34)CC2)cc1,1.12 µM (active)
12,O=S(=O)(c1ccc2c(c1)OCCO2)N1CCN(c2nc(-c3cccs3)nc3ccccc23)CC1,0.141 µM (active)
13,Cc1ccc(S(=O)(=O)N2CCN(c3nc(-c4cccs4)nc4ccccc34)CC2)cc1,0.316 µM (active)
14,O=S(=O)(c1cccc(C(F)(F)F)c1)N1CCN(c2nc(-c3cccs3)nc3cc(Cl)ccc23)CC1,inactive
15,O=c1cc(N2CCCCC2)c(-c2ccccc2)nn1Cc1c(Cl)cccc1Cl,inactive
16,Cc1cc(C)n2ncc(C(=O)Nc3cccc(O)c3)c2n1,inactive
17,N#Cc1ccc(S(=O)(=O)N2CCN(c3nc(-c4cccs4)nc4ccccc34)CC2)cc1,0.794 µM (active)
18,Cc1cc(N2CCOCC2)nc2ccc(NC(=O)CCC3CCCC3)cc12,3.16 µM (active)
19,Cc1cc(N2CCN(c3ncccn3)CC2)nc2ccc(NC(=O)C3CCC(C)CC3)cc12 (stereo not given),11.2 µM (active)
20,O=S(=O)(c1ccccc1C(F)(F)F)N1CCN(c2nc(-c3ccccc3)nc3ccccc23)CC1,1 µM (active)

row,SMILES,Potency
1,CC(=O)Nc1ccc(NC(=O)COc2ccccc2C(=O)Nc2cccc(Cl)c2Cl)cc1,inactive
2,Cc1cc(N2CCC(C)CC2)nc2ccc(NC(=O)C3CCC(C)CC3)cc12 (stereo not given),5.01 µM (active)
3,Cc1ccc(S(=O)(=O)Nc2ccc(C(=O)NCc3ccccc3)cc2)cc1,inactive
4,COc1ccc(S(=O)(=O)N2CCN(c3nc(-c4ccccc4)nc4ccccc34)CC2)cc1,2.51 µM (active)
5,COc1ccccc1OCC(=O)Nc1oc(-c2ccccc2)c(-c2ccccc2)c1C#N,inactive
6,O=S(=O)(c1ccc(F)cc1)N1CCN(c2nc(-c3ccc(F)cc3)nc3cc(Cl)ccc23)CC1,inactive
7,O=S(=O)(c1ccccc1Cl)N1CCN(c2nc(-c3cccs3)nc3ccccc23)CC1,0.794 µM (active)
8,Cc1ccc(NC(=O)COc2ccccc2C(=O)Nc2ccccc2)cc1Cl,inactive
9,CCN(CC)c1cc(C)c2cc(NC(=O)C3CCC(C)CC3)ccc2n1 (stereo not given),15.8 µM (active)
10,O=S(=O)(c1cccc(C(F)(F)F)c1)N1CCN(c2nc(-c3cccs3)nc3ccccc23)CC1,0.794 µM (active)
11,O=[N+]([O-])c1ccccc1S(=O)(=O)N1CCN(c2nc(-c3ccccc3)nc3ccccc23)CC1,4.47 µM (active)
12,O=S(=O)(c1cccc(C(F)(F)F)c1)N1CCN(c2nc(-c3ccccc3)nc3ccccc23)CC1,8.91 µM (active)
13,O=S(=O)(c1ccc2ccccc2c1)N1CCN(c2nc(-c3cccs3)nc3ccccc23)CC1,0.251 µM (active)
14,NS(=O)(=O)c1ccc(S(=O)(=O)N2CCN(c3nc(-c4cccs4)nc4ccccc34)CC2)cc1,2.24 µM (active)
15,O=S(=O)(c1ccc(F)cc1)N1CCN(c2nc(-c3cccc(Br)c3)nc3ccccc23)CC1,inactive
16,COc1ccc(S(=O)(=O)N2CCN(c3nc(-c4cccs4)nc4ccccc34)CC2)cc1OC,0.224 µM (active)
17,Cc1ccc(C)c(N2CCN(C(=O)CCC(=O)Nc3ccc4nc(N5CCOCC5)cc(C)c4c3)CC2)c1,14.1 µM (active)
18,O=S(=O)(c1ccc(Cl)cc1)N1CCN(c2nc(-c3ccc(Cl)cc3)nc3ccccc23)CC1,inactive
19,O=C(COc1ccccc1[N+](=O)[O-])Nc1ccc(Br)cc1,inactive
20,CCN(CC)c1ccc(C(=O)Nc2ccc3nc(N4CCOCC4)cc(C)c3c2)cc1,10 µM (active)
